# Compound activity (PubChem)
# Compounds with a hit are over-represented: about 2.3% of the library has one in this group of screens.
# TAG inh – inhibitors of triacylglycerol accumulation; H9c2 cells, Nile Red lipid (TAG) fluorescence; cells loaded with 200 µM oleic acid; inhibition, % at 12.5 µM; 0.66% of 230,000 active; AID 651582;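 active = pattern-corrected inhibition of lipid staining of at least 50% with the nuclear-stain viability signal not falling by more than 50%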;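 note: 0% = DMSO wells and 100% = triacsin C control wells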
# aSyn UTR inh – MLPCN primary screen, SNCA 5' untranslated region; alpha-synuclein 5'UTR reporter, inhibitor activity; inhibition, % (tested at 7.5 µM); 0.82% of 300,000 active; in the data active = inhibition above about 60%; inconclusive = no clear call, values can overlap the other calls;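 note: H4 neuroglioblastoma cells stably carrying SNCA 5'UTR luciferase fusion; 0% = DMSO wells and 100% = positive control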
# Jurkat NFkB inh – lowers PMA/ionomycin-induced NF-kB signal in Jurkat cells; PMA/ionomycin-induced NF-kB luciferase reporter, luminescence; inhibition, % at 4 µM; 0.53% of 330,000 active; AID 435003; in the data active = inhibition above about 50%
# 697 NFkB inh – inhibitors of the PMA/ionomycin-induced NF-kB reporter in 697 B cells | 697 B-cell NF-kB luciferase reporter, 16 h | inhibition, % at 4 µM | 0.33% of 330,000 active | AID 435022; in the data active = inhibition above about 35%
# Gli-Sufu block – Gli-Sufu pathway antagonism; Sufu-KO-LIGHT fibroblasts, Gli luciferase reporter luminescence; inhibition, % at 5 µM; 0.74% of 340,000 active;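 active = inhibition above about 55%, limit read from the data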;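 note: 0% = DMSO-treated cells and 100% = wells with medium but no cells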
# Shn3 3UTR inh – reduces Shn3 3'UTR luciferase signal in osteoblasts; AID 588674; 0.52% of 360,000 active; inhibition, % at 12.5 µM; Clone20 osteoblast Shn3 3'UTR firefly luciferase, 24 h;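 active = mean inhibition of at least 75% with every replicate also reaching 75%; inconclusive = mean inhibition at least 75% but some replicate below; inactive = mean inhibition below 75%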;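 note: 0% = median of neutral control wells and 100% = pilot-screen positive control compound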
# Jurkat NFkB conf – lowers PMA/ionomycin-induced NF-kB signal in Jurkat cells; inhibition, % at 4 µM; Jurkat NF-kB luciferase, 16 h; shares compounds with Jurkat NFkB inh; AID 435020; 27% of 2,700 active;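 active = inhibition reaching about 45% at 4 µM in either replicate, limit read from the data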;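 note: plate controls were PMA/ionomycin stimulated DMSO wells for no effect and unstimulated DMSO wells for full effect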
# 697 NFkB conf – inhibitors of the PMA/ionomycin-induced NF-kB reporter in 697 B cells, retest | shares compounds with 697 NFkB inh | 697 B-cell NF-kB luciferase, 16 h | inhibition, % at 4 µM | 35% of 2,000 active | AID 449746; in the data active = inhibition mostly above about 28%, no sharp cut-off; inactive = mostly below about 22%
# Starred values were filed as active, the others as inactive; i = inactive; ? = inconclusive; nt = not tested or not shown.
SMILES,TAG inh,aSyn UTR inh,Jurkat NFkB inh,697 NFkB inh,Gli-Sufu block,Shn3 3UTR inh,Jurkat NFkB conf,697 NFkB conf
Clc1ccccc1-c1nc(-c2ccc(Br)o2)no1,nt,-45,-163,-257,-18,-108,-141,-264
O=C(NCc1ccco1)c1nn2c(C(F)(F)F)cc(-c3cccs3)nc2c1Br,15,12,-8,9,23,10,nt,nt
CC(=O)Oc1ccc(-c2csc(Nc3cccc(C)n3)n2)cc1,nt,-250,-151,-135,-70,-107,-80,nt
CCN(CC)S(=O)(=O)c1ccc(C2=NOC3(C2)N(C)c2ccccc2C3(C)C)cc1 (stereo not drawn),nt,50,-72,-483,21,45,nt,i
CCSc1cc(C)nc2c(-c3ccccc3)cnn12,12,-47,-153,-264,-65,-141,-100,-269
CCCCCCCCCCOC(=O)Cn1c(COc2ccccc2OC)[n+](C)c2ccccc21,nt,81*,57*,39*,85*,89*,60*,53*
Cc1ccc(NC(=O)COc2ccc(N(C)C(=O)C(C)(C)C)cc2)cc1S(=O)(=O)N1CCCCC1,-36,nt,54*,51*,68*,79,78*,77*
Cc1cc(C(F)(F)F)c(C#N)c(SCC(=O)Nc2nc3ccccc3s2)n1,-20,-34,-77,i,16,9,nt,-298
COc1cc2ccccc2cc1C(=O)NCc1ccncc1,-3,0,-6,-21,3,-7,nt,nt
COc1ccc(-c2nc(-c3ccccn3)no2)cc1,-7,107*,77*,48*,69*,88*,86*,39*
N/C(=N\OC(=O)/C=C/c1ccccc1Cl)c1ccccn1,-9,40,-113,-318,-62,0,nt,-276
Cc1ccc(-c2nnc(Nc3ccccc3)o2)cc1,nt,56,-59,-303,-72,21,nt,-366
O=C(Nc1ccc(-c2nnc3n2CCCCC3)cc1)c1ccco1,nt,-6,5,8,-3,-5,nt,nt
COc1cc(NC(C)CCCN)c2ncccc2c1 (stereo not drawn),15,3,65*,44*,19,6,36,38*
CCCOc1ccc(C(=O)N(CC(C)C)c2c(N)n(Cc3ccccc3)c(=O)[nH]c2=O)cc1,4,12,4,7,-6,-20,nt,nt
Cc1cccc(Cn2nc(C(C)(C)C)cc2C(=O)Nc2ccc(F)cc2)c1,45,32,-45,-299,-6,0,nt,-370
CC1CCN(S(=O)(=O)c2ccc3c(c2)C(=NO)c2cc(S(=O)(=O)N4CCC(C)CC4)ccc2-3)CC1,84*,nt,96*,97*,-5,95*,17,93*
CCCOc1ccc(N2C(=O)CC(N3CCOCC3)C2=O)cc1 (stereo not drawn),nt,3,-1,-1,-4,-5,nt,nt
Cc1cc(C)c(NC(=O)CSc2nc(=O)n(CCN3CCOCC3)c3c2CCCC3)c(C)c1,7,4,12,19,-3,20,nt,nt
CC(C)(C)c1cc(C(=O)NN)n(Cc2ccc(F)cc2)n1,-6,-6,-15,-4,5,-2,nt,nt
CCCN1C=CC(=C2C(=O)c3ccccc3C2=O)C=C1,nt,132*,69*,44*,79*,77,75*,20
O=C(Nc1ccc2sccc2c1)c1ccc(Cl)s1,-19,-198,-224,-323,-132,-29,-144,-306
S=c1[nH]nc(-c2ccccc2)n1/N=C/c1ccc(-c2ccccc2Cl)o1,nt,37,-12,i,15,13,nt,-263
CC(C)(C)C1CCc2nc(NC(=O)Cc3cn4ccsc4n3)sc2C1 (stereo not drawn),nt,-66,-26,-51,-27,-34,nt,nt
O=C(Nc1ccc2c(c1)CCCN2C(=O)c1ccccc1)c1ccccc1Br,nt,-8,-13,-333,-9,2,nt,-180
O=C(CN1CCN(S(=O)(=O)c2ccccc2)CC1)NC1CC1,-9,8,-21,-8,4,2,nt,nt
COc1cc2ccccc2cc1C(=O)Nc1ccc(C)cn1,7,-87,-159,-160,-103,-77,-112,nt
CCOC(=O)c1cnc(SCc2ccccc2)nc1N,nt,-183,-77,-261,-74,-73,nt,-157
